The record followed here is PubChem BioAssay (NCATS).

Inconclusive results are not listed. Entries that show only a call come without a potency. Calls of active or inactive are those of the source. Calls come from the whole dose curve; as a rule, active = well fitted inhibition curve with a large enough effect; inconclusive = small, poorly fitted or top-dose-only effect; inactive = flat fitted curve, though single readings scatter.
Potency is the fitted concentration of half-maximal effect.

Ubiquitin carboxyl-terminal hydrolase 1 (Homo sapiens), sequence (O94782 whole entry, looked up): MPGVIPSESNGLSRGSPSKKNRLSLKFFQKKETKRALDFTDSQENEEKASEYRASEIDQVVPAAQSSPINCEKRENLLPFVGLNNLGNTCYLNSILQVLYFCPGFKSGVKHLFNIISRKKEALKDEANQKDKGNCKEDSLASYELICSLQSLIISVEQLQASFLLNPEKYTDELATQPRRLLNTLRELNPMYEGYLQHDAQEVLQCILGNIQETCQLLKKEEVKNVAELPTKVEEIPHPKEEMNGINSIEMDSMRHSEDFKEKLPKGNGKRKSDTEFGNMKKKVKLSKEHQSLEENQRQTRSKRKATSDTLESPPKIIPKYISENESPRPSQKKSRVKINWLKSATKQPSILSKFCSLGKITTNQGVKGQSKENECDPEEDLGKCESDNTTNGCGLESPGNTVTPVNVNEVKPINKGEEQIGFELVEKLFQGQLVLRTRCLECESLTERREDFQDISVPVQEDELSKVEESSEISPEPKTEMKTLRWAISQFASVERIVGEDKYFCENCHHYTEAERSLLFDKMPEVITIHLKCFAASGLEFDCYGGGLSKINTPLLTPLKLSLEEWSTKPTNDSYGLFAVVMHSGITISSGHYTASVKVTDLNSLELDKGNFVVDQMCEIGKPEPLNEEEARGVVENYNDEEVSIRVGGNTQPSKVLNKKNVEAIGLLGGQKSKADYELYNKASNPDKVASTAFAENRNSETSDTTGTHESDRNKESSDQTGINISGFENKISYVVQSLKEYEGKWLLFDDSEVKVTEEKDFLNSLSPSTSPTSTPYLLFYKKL

The target in this test is Ubiquitin carboxyl-terminal hydrolase 1 (Homo sapiens) (UniProt O94782). Put plainly: Inhibitors of USP1/UAF1: Pilot qHTS (AID 504865). Note: nearly all actives have a fitted effect of over 35% in size. The following applies: purified USP1/UAF1, Ub-rhodamine cleavage fluorescence; series mostly up to 114 µM. The gist of the method:
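Deubiquitinase activity followed as kinetic rhodamine fluorescence release from 150 nM Ub-Rho. 1 nM USP1/UAF1 with compound, after 15 min room-temperature preincubation, in HEPES pH 7.8 buffer containing TCEP, EDTA, BSA and Tween-20.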
(qHTS replaces the single test concentration by a dilution series.)
For `CCCCOC(=O)c1ccc(O)cc1`, the Potency result was “inactive”.

Turning to `CC1(C)[C@@H]2CC[C@@]1(C)C(=O)C2`, the Potency result was “inactive”.

In the case of `COc1ccc2[nH]c(S(=O)Cc3ncc(C)c(OC)c3C)nc2n1` (centres undefined), the Potency entry was “inactive”.

For the compound `O=c1cc[nH]c(=S)[nH]1`, the Potency result is “inactive”.

For `O=c1cc(CO)occ1O`, the Potency result is “inactive”.

For `NC(CSCC(=O)O)C(=O)O` (centres undefined), the Potency entry is “inactive”.

Turning to `CC(O)CN(CCN(CC(C)O)CC(C)O)CC(C)O` (centres undefined), the Potency result was “inactive”.

For the compound `CC12CCC(CC1)C(C)(C)O2`, the Potency result is “inactive”.

For the compound `O=C(O)c1ccccn1`, the Potency result was “inactive”.

Turning to `Cc1cccc(Nc2cc(Cl)nc(SCC(=O)O)n2)c1C`, the Potency result was “inactive”.

In the case of `Cc1cccc(C)c1NC(=O)CN(CC(=O)O)CC(=O)O`, the Potency entry was “inactive”.

Regarding `O=C1O[C@H]([C@@H](O)CO)C(O)=C1O`, the Potency entry was “inactive”.

`COc1ccccc1O`: the Potency result was “inactive”.

On to `NCC(=O)CCC(=O)O`, for which the Potency entry was “inactive”.

On to `CCCCCCCCCCCCOS(=O)(=O)O`, for which the Potency is 79.4 µM (active).

As to `O=C1NS(=O)(=O)c2ccccc21`, the Potency result was “inactive”.

Consider `Nc1ccc(S(=O)(=O)Nc2nccs2)cc1`, for which the Potency entry is “inactive”.

As for `CC(O)COc1ccccc1` (centres undefined), the Potency result is “inactive”.

For the compound `CCOC(=O)c1ccc(O)cc1`, the Potency result is “inactive”.

With `COc1ccc2c(c1)C(=O)N(CCc1ccc(S(=O)(=O)NC(=O)NC3CCCCC3)cc1)C(=O)C2(C)C`, the Potency entry was “inactive”.

In the case of `NCCNCCNCCNCCN`, the Potency entry was “inactive”.

Turning to `c1ccc(CN(CC2=NCCN2)c2ccccc2)cc1`, the Potency entry is “inactive”.

For the compound `Cn1c(=O)c2c(ncn2CC2OCCO2)n(C)c1=O`, the Potency result was “inactive”.

Turning to `CCCCN(CCCC)CC(O)c1cc(Cl)cc2c1-c1ccc(Cl)cc1/C2=C/c1ccc(Cl)cc1` (centres undefined), the Potency result was “inactive”.

With `NC(=O)N/N=C/c1ccc([N+](=O)[O-])o1`, the Potency entry was “inactive”.

As for `NCCNCCNCCN`, the Potency entry was “inactive”.

Turning to `Oc1cccc(O)c1`, the Potency entry is “inactive”.

`O=C(O)CN1C(=O)c2cccc3cccc(c23)C1=O`: the Potency entry was “inactive”.

For `OC[C@H]1O[C@@H](O[C@@H]2[C@@H](CO)O[C@](O)(CO)[C@H]2O)[C@H](O)[C@@H](O)[C@H]1O`, the Potency entry is “inactive”.

For the compound `Cc1cc(CC(=O)O)n(C)c1C(=O)c1ccc(Cl)cc1`, the Potency entry is “inactive”.

`CCCCC(CC)COC(=O)c1ccccc1O` (centres undefined): the Potency result is “inactive”.

For `C[C@@H]1CN(c2c(F)c(F)c3c(=O)c(C(=O)O)cn(C4CC4)c3c2F)C[C@H](C)N1`, the Potency result was “inactive”.

On to `CCOc1ccc2ccccc2c1C(=O)N[C@@H]1C(=O)N2[C@@H]1SC(C)(C)[C@@H]2C(=O)O`, for which the Potency result was “inactive”.

Turning to `Cc1cc2c(cc1S(N)(=O)=O)S(=O)(=O)CCC2`, the Potency entry is “inactive”.
